aSyn UTR act = Activators via SNCA 5'UTR binding, MLPCN | AID 1814, 2009 | activity score, % (tested at 7.5 µM), hits read low | alpha-synuclein 5'UTR reporter, activators screen | 300,000 tested, 7.1% active; in the data active means activity score below about -60%
A number is an active result; n = inactive. Not all results are given here.

SMILES	aSyn UTR act
Cc1cc(/C=C2\SC(=S)N(C)C2=O)c(C)n1-c1ccccc1O	-126
Fc1ccc(-n2nnc(-c3cccnc3Cl)n2)cc1	-86.4
Cc1[nH]c2ccc(C(=O)NC3CCC(C)CC3)cc2c1C (stereo unspecified)	-147.6
Cc1ccc(NC(=O)C(=O)C2C(=O)Nc3ccccc32)cc1 (stereo unspecified)	-77
CCc1ccc(NC(=O)Nc2cccs2)cc1	-169
O=C(COc1ccccc1)Nc1cccc(-c2nc3cc4ccccc4cc3[nH]2)c1	-140.2
COc1ccc(NC(=O)COc2ccc(/C=N/NC(=O)c3cccnc3)cc2OC)cc1	-105
O=C(Nc1nc2ccccc2[nH]1)c1cc(F)cc(F)c1	-148.2
CCCC1=[N+](CC(=O)c2ccccc2)CCn2cccc21	-72
COc1cccc(NC(=O)Nc2ccc(Br)cn2)c1	-192.2
CCN(CC)c1nc(C)nc2c1cnn2CCc1ccccc1	-185
Cn1c(SCCOc2ccc(F)cc2)nnc1-c1ccncc1	-62
COC(=O)c1ccc(COc2ccc(CNCc3ccc(Cl)cc3)cc2)cc1	-92
COc1ccc(-c2noc(-c3ccc(Br)o3)n2)cc1OC	-96.8
CCCS(=O)(=O)c1nc(S(=O)(=O)c2ccc(Cl)cc2)c(N2CCC(O)CC2)s1	-95
COc1ccc(OC)c(C2C3=C(COC3=O)Nc3cc4c(cc32)OCO4)c1 (stereo unspecified)	n
CN(C(=O)c1ccc(OC2CCN(CCc3ccccc3)CC2)cc1)C1CCCCC1	-125
O=C(NCc1ccco1)c1ccc(Cn2c(=O)c3ccccc3n(Cc3cccc(Cl)c3)c2=O)cc1	n
O=C(/C=C/c1ccc(Cl)cc1Cl)N1CCc2ccccc21	-192.4
CSCCC(=O)N1CCC(n2nccc2NC(=O)c2ccc3c(c2)OCO3)CC1	-84.1
C/C(=N\Nc1ccccn1)c1ccc(C(C)C)cc1	-132
Oc1ccc(/C=C/c2ccc3ccccc3n2)cc1	n
COc1ccc2oc(-c3ccc(C)c(NC(=O)CSc4ccc(Cl)cc4)c3)nc2c1	-133
COc1cc(SC)ccc1C(=O)Nc1ccc(Br)cn1	n
c1cc2c(cc1C1CCCCC1)c1c3n2CCCNC3CCC1 (stereo unspecified)	n
SMILES	aSyn UTR act
CCOc1ccc2nc(NC(=O)COC)sc2c1	-97
Cc1ncc(CO)c(/C=N/N=C/c2ccccc2O)c1O	-89
C(#CC1CCCC1)c1ccc2c(c1)COc1c3ccccc3nn1-2	-146.2
Cc1cc(NCc2ccccn2)n2ncc(-c3ccc(Cl)cc3)c2n1	-97
O=C(c1cc(-c2ccc(F)cc2)on1)N1CCCc2ccccc21	-62.1
CCCc1cc(C(=O)NC2CCCCC2)no1	-146
CN(Cc1cccs1)C(=O)CCCc1c[nH]c2ccccc12	-133
C/C(=N\NC(=O)Nc1ccccc1)c1ccccc1	-80
COC(=O)c1ccc(COC(=O)CCC(=O)c2cccs2)cc1	-84
O=C(NCCc1c[nH]c2ccccc12)c1ccc(F)cc1F	-145
O=C(c1cccc([N+](=O)[O-])c1)n1nc(-c2ccccc2)nc1NCc1ccccc1	-68
Cc1cccc(-n2cnc(C(=O)N/N=C/c3ccccc3)c2)n1	-77.8
CCOC(=O)COc1cccc2c(=O)n(CC(=O)NCc3ccc(F)cc3)ccc12	n
Nc1nc(-c2ccc(Cl)cc2)nnc1-c1ccc(Br)cc1	-177.6
CCOc1ccc(-c2csc(NNC3=NCCCCC3)n2)cc1	-88
Cc1ccsc1/C=C1\CCc2ccccc2C1=O	-165
CCN(CC)CCCNC(=O)c1cc2c(=O)n(CC)c3ccccc3c2s1	-107
Nc1[nH]ncc1N=Nc1ccc(Cl)cc1	-89
CC1CC1C(=O)OCc1cc(=O)n2cc(Br)ccc2n1 (stereo unspecified)	-148.0
O=C(CSc1n[nH]c(-c2ccccc2)n1)Nc1ccc(N2CCOCC2)cc1	-68
COc1ccc(OC)c(-c2cc(C(=O)NCc3ccco3)no2)c1	-69
COc1ccc2c(c1)-c1nc(NC(=O)c3cccs3)sc1CC2	-122
CC1=NN(c2ccccc2)C(=O)C1C(=O)C(=O)Nc1ccc(F)cc1 (stereo unspecified)	-168
O=C(CSc1n[nH]c(-c2ccccn2)n1)Nc1ccc(Cl)cc1	n
CCOc1ccc(C(=O)COC(=O)c2c(-c3ccccc3)noc2C)cc1	-62.7
SMILES	aSyn UTR act
CCN(CC)C(=O)c1ccc(-c2cccs2)s1	-73
COc1ccc(/C=C2\COc3ccccc3C2=O)c(OC)c1	-140
CCCNC(=O)C1CC(=O)N(c2ccc(OCc3ccc(Cl)cc3)cc2)C1 (stereo unspecified)	-108.4
Cc1ccc(N=Nc2[nH]c3ccccc3c2O)cc1	-80
CC1(C(=O)N/N=C/c2ccc([N+](=O)[O-])o2)CC1(Br)Br (stereo unspecified)	-96
O=C(NCCCN1CCOCC1)c1cc(-c2cccs2)on1	-152.0
COc1ccc(C(=O)Nc2ccccc2C(=O)Nc2cccc(C)n2)cc1	-86.1
COC(=O)Nc1nnc(-c2ccccc2Cl)s1	-94
COc1ccc(-c2cc(-c3ccccc3O)[nH]n2)cc1OC	-154
O=C(N/N=C\C=C\c1ccc([N+](=O)[O-])o1)c1cccs1	-63
CCC(=O)NC(c1ccco1)c1cc(Cl)c2cccnc2c1O (stereo unspecified)	n
Cn1c(/C=C/c2cccc(Br)c2)nc2ccccc2c1=O	-178.2

Screens as filed in PubChem BioAssay.
